SENP6 block = inhibitors of human SENP6 protease; Recombinant SENP6 catalytic domain, aminoluciferin luminescence; inhibition, % at 10 µM; actives 1.8% (n = 330,000);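 active = inhibition above about 50% at the single tested dose, limit read from the data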;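 note: plate controls were DMSO wells with enzyme for no effect and DMSO wells lacking enzyme for full effect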
Target sequence (Q9GZR1 628-1112 limits assumed): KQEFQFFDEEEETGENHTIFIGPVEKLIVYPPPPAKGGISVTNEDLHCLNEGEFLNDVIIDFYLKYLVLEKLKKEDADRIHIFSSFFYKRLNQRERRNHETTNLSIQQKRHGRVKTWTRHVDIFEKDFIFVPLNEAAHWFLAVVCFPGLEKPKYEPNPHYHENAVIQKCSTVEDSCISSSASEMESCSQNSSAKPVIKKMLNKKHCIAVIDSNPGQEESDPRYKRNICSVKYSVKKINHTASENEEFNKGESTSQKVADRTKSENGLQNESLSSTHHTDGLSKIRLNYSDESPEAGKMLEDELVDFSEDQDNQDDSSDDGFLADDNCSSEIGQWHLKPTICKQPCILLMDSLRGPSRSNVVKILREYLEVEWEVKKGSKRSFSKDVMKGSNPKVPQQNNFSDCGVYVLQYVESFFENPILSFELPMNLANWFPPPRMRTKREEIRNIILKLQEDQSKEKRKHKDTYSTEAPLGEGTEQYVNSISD
SENP7 inh = inhibitors of human SENP7 protease; Q9BQF6; recombinant SENP7, Z-RLRGG-aminoluciferin luminescence, 40 min; actives 1.5% (n = 330,000); inhibition, % at 5 µM;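 active = inhibition above about 50% at the single test dose, limit read from the data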;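 note: plate controls were DMSO with enzyme for no effect and no enzyme buffer wells for full effect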
SENP8 block-1 = SENP8 protease inhibition; AID 2540; Q96LD8; actives 1.2% (n = 330,000); purified SENP8, Z-RLRGG-aminoluciferin cleavage, luminescence; inhibition, % at 10 µM; in the data active = inhibition above about 50%
C8 TRAIL sens = sensitizes caspase-8 expressing cells to TRAIL; NB7+C8 cells + TRAIL, ATPlite viability luminescence; inhibition (viability loss, TRAIL sensitization), % at 10 µM; actives 1% (n = 360,000);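 active = compounds causing at least 50% loss of cell viability in the single-dose screen, relative to plate controls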
PPC-1+TRAIL kill = PPC-1 cancer cell killing with TRAIL present; actives 0.41% (n = 220,000); PPC-1 cells + TRAIL, ATPLite viability luminescence; cell killing (% activity), % at 4 µM or 5 µM; AID 1443;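 active = cell killing above 50% in the first pass at 4 µM, then a duplicate retest at 5 µM averaging 50% or more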;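 note: plate controls were cells with TRAIL plus DMSO for no effect and medium-only wells lacking cells for full effect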
SENP8 block-2 = inhibitors of human SENP8 protease; Q96LD8; actives 0.64% (n = 360,000); recombinant SENP8, Nedd8 substrate fluorescence; AID 602440; inhibition, % at 20 µM; in the data active = inhibition mostly above about 40%, no sharp cut-off; inactive = mostly below about 27%
Numbers without * were called inactive. This is a sample that favours compounds with a hit; in the whole collection about 3% have one here.

How did CCN(CC)c1ccc(C(=C2C=CC(=[N+](CC)CC)C=C2)c2ccc(N(CC)CC)cc2)cc1 do in these assays?
C8 TRAIL sens: 88*; SENP8 block-2: 25

Results for CCOc1ccc(-n2c(SCC(N)=O)nc3c([nH]c4ccccc43)c2=O)cc1 ?
SENP6 block: -11; SENP7 inh: 1; SENP8 block-1: 6; C8 TRAIL sens: 51*; PPC-1+TRAIL kill: 18; SENP8 block-2: -18

How did CC(=O)c1c(C)[nH]c(C(=O)Nc2ccccn2)c1C do in these assays?
SENP6 block: -3; SENP7 inh: 0; SENP8 block-1: -11; C8 TRAIL sens: 51*; SENP8 block-2: -11

Results for COc1ccc(-c2cc(NC(C)=O)c3ncc(-c4ccc(F)cc4)n3c2)cc1OC ?
C8 TRAIL sens: 5; SENP8 block-2: -352

Results for Cc1ccc2nc(-c3ccc(NC(=S)NC(=O)CC(C)C)cc3)sc2c1 ?
SENP6 block: 5; SENP7 inh: 6; SENP8 block-1: 4; C8 TRAIL sens: 9; PPC-1+TRAIL kill: -14; SENP8 block-2: -296

How did COc1ccc(-c2noc(CCCC(=O)N3CCOCC3)n2)cc1 do in these assays?
SENP6 block: -17; SENP7 inh: 2; SENP8 block-1: 4; C8 TRAIL sens: -2; PPC-1+TRAIL kill: 7; SENP8 block-2: 25

Results for Cc1cc(N/N=C/c2ccccc2Cl)nc(NCc2ccccc2)n1 ?
SENP6 block: 17; SENP7 inh: 7; SENP8 block-1: -5; C8 TRAIL sens: 57*; PPC-1+TRAIL kill: 46; SENP8 block-2: -28

How did CCCCCCCCn1c2c(c(=N)c3ccccc31)CCC2 do in these assays?
SENP6 block: -13; SENP7 inh: 0; SENP8 block-1: -10; C8 TRAIL sens: 39; SENP8 block-2: -56

How did CCCN1C(=O)/C(=C\C=C2/C=CN(CC)c3ccccc32)SC1=S do in these assays?
SENP6 block: 22; SENP7 inh: 1; SENP8 block-1: -4; C8 TRAIL sens: 30; PPC-1+TRAIL kill: -4; SENP8 block-2: 55*

How did COc1ccc(/C(N)=N/OC(=O)c2cccc([N+](=O)[O-])c2C)cc1 do in these assays?
SENP6 block: -9; SENP7 inh: -3; SENP8 block-1: -7; C8 TRAIL sens: 65*; PPC-1+TRAIL kill: 13; SENP8 block-2: 19

How did O=C(CSc1nc2ncccc2[nH]1)Nc1ccccc1-c1ccccc1 do in these assays?
SENP6 block: -8; SENP7 inh: 13; SENP8 block-1: -10; C8 TRAIL sens: 1; SENP8 block-2: 0

What do the screens show for `CCNC(=S)Nc1ccc(OCc2nc3ccccc3s2)cc1`?
SENP6 block: 36; SENP7 inh: 17; SENP8 block-1: 6; C8 TRAIL sens: 12; SENP8 block-2: 4

How did COc1ccc(S(=O)(=O)N2CCC(C(=O)N(C)Cc3ccc(C)o3)CC2)cc1OC do in these assays?
SENP6 block: -17; SENP7 inh: 0; SENP8 block-1: 6; C8 TRAIL sens: -3; SENP8 block-2: 0

Results for O=[N+]([O-])c1ccccc1N=Nc1ccc(O)cc1O ?
C8 TRAIL sens: 0; SENP8 block-2: 65*

Results for O=C(Nc1ccc(Cl)cn1)Nc1ccc(Cl)cn1 ?
SENP6 block: -5; SENP7 inh: 0; SENP8 block-1: 1; C8 TRAIL sens: -3; PPC-1+TRAIL kill: 9; SENP8 block-2: 0

Results for CCOC(=O)c1c(C)oc2c1c(C=NC1CCS(=O)(=O)C1)c(O)c1ccccc12 (stereo unspecified) ?
C8 TRAIL sens: -7; PPC-1+TRAIL kill: 9; SENP8 block-2: 7

Results for Cc1nn(-c2ccccc2)c(C)c1/C=N/NC(=O)c1cc(-c2ccc(Cl)s2)[nH]n1 ?
SENP6 block: -5; SENP7 inh: 0; SENP8 block-1: 0; C8 TRAIL sens: 46*; PPC-1+TRAIL kill: -24; SENP8 block-2: -2

What do the screens show for `Cc1ccc(C2CC2c2n[nH]c(=S)n2-c2ccc(Cl)cc2)cc1` (stereo unspecified)?
SENP6 block: 3; SENP7 inh: -8; SENP8 block-1: -11; C8 TRAIL sens: 72*; PPC-1+TRAIL kill: -6; SENP8 block-2: 17

Results for CCOc1ccc2oc(C(=O)Nc3ccc(C)cn3)c(C)c2c1 ?
C8 TRAIL sens: 24; SENP8 block-2: -115

What do the screens show for `O=C(CCl)Nc1ccccc1Sc1ccccc1`?
SENP6 block: -12; SENP7 inh: 1; SENP8 block-1: 1; C8 TRAIL sens: 83*; PPC-1+TRAIL kill: 12; SENP8 block-2: 7

Results for Cc1ccc(NC(=O)N2CCCc3ccccc32)cc1 ?
SENP6 block: -17; SENP7 inh: -2; SENP8 block-1: -8; C8 TRAIL sens: -12; PPC-1+TRAIL kill: 3; SENP8 block-2: 14

What do the screens show for `O=C(C[C@@H]1C/C=C/CC[C@H](Cc2ccc(F)cc2)C(=O)OC[C@@H](Cc2ccccc2)NC1=O)N[C@H](CO)Cc1ccccc1`?
SENP6 block: -13; SENP7 inh: 5; SENP8 block-1: 8; C8 TRAIL sens: 77*; SENP8 block-2: 16

Results for O=C(CC1CCCCC1)c1c(O)c2ccccc2oc1=O ?
SENP6 block: 16; SENP7 inh: 0; SENP8 block-1: -12; C8 TRAIL sens: 54*; PPC-1+TRAIL kill: -2; SENP8 block-2: 11

What do the screens show for `CN(C)c1ccc(N=Nc2nccs2)cc1`?
C8 TRAIL sens: 77*; SENP8 block-2: 37

What do the screens show for `C=CCn1c(O)c(N=NC(=S)Nc2ccccc2F)c2ccccc21`?
SENP6 block: 9; SENP7 inh: -2; SENP8 block-1: -6; C8 TRAIL sens: 11; PPC-1+TRAIL kill: 6; SENP8 block-2: 23

How did CC(=O)Nc1ccc(-c2cn3cc(C)ccc3n2)cc1 do in these assays?
SENP6 block: 3; SENP7 inh: -5; SENP8 block-1: -19; C8 TRAIL sens: 45; PPC-1+TRAIL kill: 40; SENP8 block-2: -276

Results for CCCCN(C(=O)c1cccs1)C1CCS(=O)(=O)C1 (stereo unspecified) ?
SENP6 block: -2; SENP7 inh: -3; SENP8 block-1: 0; C8 TRAIL sens: -5; SENP8 block-2: 1

Results for Cc1ccc(Nc2nc(NCc3ccco3)c3ccccc3n2)cc1 ?
SENP6 block: 10; SENP7 inh: 5; SENP8 block-1: 1; C8 TRAIL sens: 71*; PPC-1+TRAIL kill: 20; SENP8 block-2: -413

Results for COc1ccccc1NC(CC(=O)c1ccccc1)C(=O)OCC(=O)c1ccc(C)cc1 (stereo unspecified) ?
SENP6 block: -9; SENP7 inh: 5; SENP8 block-1: -1; C8 TRAIL sens: 65*; PPC-1+TRAIL kill: 0; SENP8 block-2: 14

Results for CC(OC(=O)COc1cccc2c1OC(C)(C)C2)C(=O)Nc1ccc(S(N)(=O)=O)cc1 (stereo unspecified) ?
SENP6 block: -9; SENP7 inh: 1; SENP8 block-1: 9; C8 TRAIL sens: 23; SENP8 block-2: 15

High-throughput results from PubChem.
